The source of these data is article PMC5540273 (PLoS ONE, 2017).

Some test systems named below: STK36; STK39; SYK; SgK110; TAOK1; TAOK2; TAOK3; TBK1; TEC.
Holding throughout (details): concentration: 1 μM, replicates: in singlicate; n = 1
The next test relates to T1, TAK1.
T1 construct: gene MAP3K7
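Further: KINOMEscan kinase panel screen.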

With `CC(=O)N1CCN(c2ccc(Nc3nccc(-c4sc(C(C)C)nc4-c4cccc(NS(=O)(=O)c5cccc(Cl)c5)c4)n3)cn2)CC1` [GSK1660437], the “%Inh” value in the test on STK36 was 99.8%; with STK39 it was 19%; in the test on SYK, 61%; with SgK110 it was 0%; in the test with TAK1 it was 41%; with TAOK1, 0%. The “%Inh” value in the test on TAOK2 is reported as 0%; with TAOK3, 3%; in the test with TBK1, 2%; in the test with TEC it was 21%.
For `CCc1ccc(-c2ccc3c(c2)-c2c(cnn2C)S(=O)(=O)N3C)cc1`, the “%Inh” value with STK36 is 0%; in the test on STK39 it was 0%; with SYK it was 0%; in the test with SgK110, 0%; with TAK1, 4%; with TAOK1 it was 0%. In addition, the “%Inh” value with TAOK2 was 0%; with TAOK3, 0%; in the test on TBK1 it was 8%; with TEC, 0%.
For the compound `Cc1ccc(C(=O)N2CC[C@@H](O)C2)cc1-n1c(C)cc(OCc2ccc(F)cc2F)c(Br)c1=O`, the “%Inh” value was 0% with STK36; 0% in the test on STK39; 7% in the test with SYK; 0% in the test with SgK110; 0% in the test with TAK1; 31% in the test with TAOK1. Also, the “%Inh” value turned out to be 57% in the test on TAOK2, 0% in the test on TAOK3, 1% in the test with TBK1 and 0% with TEC.
As for `CN(C)S(=O)(=O)c1cc(-c2ccc3nccc(-c4cccc(S(N)(=O)=O)c4)c3c2)cnc1N` [GSK1669921], the “%Inh” value in the test on STK36 came out at 0%; with STK39, 0%; with SYK it was 0%; with SgK110, 0%; with TAK1, 0%; in the test on TAOK1, 18%. The “%Inh” value with TAOK2 is 0%; with TAOK3, 7%; in the test with TBK1, 2%; with TEC it was 12%.
With `Oc1cc(Nc2ccnc3cc(I)ccc23)ccc1F` [GW552771], the “%Inh” value in the test on STK36 came to 0%; in the test on STK39, 21%; with SYK it was 19%; in the test with SgK110 it was 0%; with TAK1, 0%; in the test with TAOK1, 0%. Moreover, the “%Inh” value in the test with TAOK2 came to 0%; in the test with TAOK3 it was 0%; in the test with TBK1 it was 0%; in the test with TEC, 12%.
As for `CC(C)(C)c1ccc2nccc(Nc3cccc(O)c3)c2c1` [GW856795], the “%Inh” value is on record as 0% in the test on STK36; 14% with STK39; 0% in the test on SYK; 0% with SgK110; 23% with TAK1; 100% in the test on TAOK1. The “%Inh” value turned out to be 0% in the test on TAOK2, 59% in the test with TAOK3, 14% in the test on TBK1 and 12% in the test with TEC.
With `Cl.c1ccc(-c2ccc3c(Nc4ccc5[nH]ccc5c4)ccnc3c2)nc1` [GW440138], the “%Inh” value in the test with STK36, in the test with STK39, with SYK, in the test on SgK110, in the test with TAK1 and in the test with TAOK1 was 0% in each case. The “%Inh” value in the test with TAOK2 amounted to 0%; in the test on TAOK3 it was 0%; with TBK1 it was 12%; with TEC, 0%.
`C[C@@H](Oc1cc(-n2cnc3cc(-c4ccnc(NCCS(C)(=O)=O)c4)ccc32)sc1C(N)=O)c1ccccc1Cl` [GSK907232]: the “%Inh” value in the test with STK36 was 0%; in the test on STK39, 13%; with SYK, 80%; in the test on SgK110, 0%; in the test with TAK1, 0%; in the test with TAOK1 it was 0%. For the same compound, the “%Inh” value is given as 0% with TAOK2, 0% with TAOK3, 5% in the test with TBK1 and 4% in the test on TEC.
On to `CN1CCN(Cc2cccc(-c3ccc4c(Nc5ccc(Oc6ccccc6)cc5)ccnc4c3)c2)CC1` [GW578342], for which the “%Inh” value in the test on STK36 amounted to 0%; in the test with STK39 it was 6%; in the test on SYK it was 0%; in the test with SgK110, 6%; in the test with TAK1 it was 13%; with TAOK1, 0%. Besides, the “%Inh” value with TAOK2 is on record as 0%; in the test on TAOK3, 0%; in the test with TBK1, 16%; with TEC, 70%.
Take `NCCCC(NC(=O)c1cc(Br)c(-c2ccnc3[nH]ccc23)s1)c1ccccc1.O=C(O)C(F)(F)F.O=C(O)C(F)(F)F` (centres unmarked) [GSK1287544]: the “%Inh” value is on record as 0% in the test with STK36; 0% in the test on STK39; 0% with SYK; 58% in the test on SgK110; 0% with TAK1; 34% with TAOK1. Also, the “%Inh” value in the test with TAOK2, with TAOK3, in the test on TBK1 and with TEC was 0% in each case.
With `CN(C)Cc1ccc(-c2ccc3c(Nc4ccc(Oc5ccccn5)cc4)ccnc3c2)o1` [GW567148], the “%Inh” value worked out at 0% with STK36; 0% with STK39; 0% with SYK; 0% with SgK110; 23% with TAK1; 0% in the test on TAOK1. Moreover, the “%Inh” value is 0% in the test with TAOK2, 0% in the test with TAOK3, 7% in the test with TBK1 and 49% in the test with TEC.
As to `COCCOCCOc1cc2ncc3c4ccc(C#N)cc4[nH]c3c2cc1OC`, the “%Inh” value in the test with STK36 turned out to be 22%; in the test on STK39 it was 0%; in the test with SYK it was 5%; in the test with SgK110 it was 0%; in the test with TAK1, 88%; with TAOK1 it was 0%. Further, the “%Inh” value in the test on TAOK2 is recorded as 12%; with TAOK3 it was 0%; in the test with TBK1, 89%; with TEC, 0%.
For the compound `O=C(Nc1n[nH]c2nc(-c3ccc(O)cc3)ccc12)C1CC1` [SB-710363], the “%Inh” value worked out at 15% in the test with STK36; 18% in the test with STK39; 25% in the test with SYK; 0% with SgK110; 21% in the test with TAK1; 98.9% with TAOK1. Besides, the “%Inh” value was found to be 79% with TAOK2, 95.9% in the test with TAOK3, 19% with TBK1 and 0% in the test with TEC.
As to `COc1cc(Nc2nccc(N3CCC(NC(=O)Nc4cccc(C(C)=O)c4)C3)n2)cc(OC)c1OC` (centres unmarked) [GSK1379753], the “%Inh” value in the test with STK36 stood at 30%; with STK39, 0%; with SYK it was 28%; with SgK110 it was 0%; in the test on TAK1, 0%; with TAOK1, 0%. Further, the “%Inh” value was 0% in the test on TAOK2, 0% with TAOK3, 28% with TBK1 and 0% in the test on TEC.
